Screens: PubChem, National Center for Advancing Translational Sciences (NCATS)
EPAC2 antag = antagonists of human EPAC2; EPAC2 GEF exchange of Rap1B-BODIPY-GDP, fluorescence; Potency, µM (titrated, usually from 114 µM), inactives show top-dose activity, negative = inhibition, most hits filed as inhibitors; 0.18% of 360,000 active; Q8WZA2; further: on the % scale 0 is the no-effect control and ±100 the full control effect; nearly all actives have a fitted effect of over 45% in size
USP1-UAF1 inh = inhibitors of human USP1/UAF1 deubiquitinase. O94782. recombinant USP1/UAF1, Ub-Rhodamine cleavage fluorescence. 0.23% of 390,000 active. Potency, µM (top dose mostly 57.1 µM), inactives show at the highest dose activity change, negative = inhibition, most hits filed as inhibitors; further: on the % scale 0 is the no-effect control and ±100 the full control effect; nearly all actives have a fitted effect of over 60% in size
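Step one: compound is pinned into 1nM USP1/UAF1 in HEPES pH 7.8 buffer with TCEP. Step two: 15 min room-temperature incubation. Step three: Ub-Rho (150nM final) starts cleavage, tracked by fluorescence over six one-minute reads.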
EPAC1 ag = agonists of human EPAC1. EPAC1 agonist qHTS, biochemical assay; response scale: 100% = response to 6.5 mM cAMP. Potency, µM (top dose mostly 154 µM), for the others: top-dose activation, usual class: activators. 0.073% of 360,000 active; further: nearly all actives have a fitted effect of over 60% in size
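Nucleotide exchange by EPAC1 (100 nM) on Rap1B–BODIPY-GDP (250 nM) in the presence of 50 uM GDP is tracked fluorescently at 480/540 nm over 30 min. Signals are normalized to a 6.5 mM cAMP control.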
EPAC1 antag = EPAC1 (human) antagonism | AID 720709 | O95398 | EPAC1 GEF assay, Rap1b-BODIPY-GDP exchange fluorescence | Potency, µM (top dose mostly 115 µM), for the others: at the top dose activity change, negative = inhibition, hits mostly inhibitors | 0.14% of 360,000 active;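 further: plate controls were vehicle for no effect and positive control for full effect; nearly all actives have a fitted effect of over 50% in size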
EPAC2 agonist = agonists of human EPAC2 (RAPGEF4). 0.079% of 360,000 active. EPAC2 activation, biochemical qHTS; response scale: 100% = 6.5 mM cAMP response. Potency, µM (highest dose often 154 µM), without a hit: at the highest dose activation, most hits filed as activators. Q8WZA2. AID 720711; further: nearly all actives have a fitted effect of over 50% in size
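Each well held 100 nM EPAC2, 250 nM RAP1B-BODIPY-GDP and 50 uM GDP. Fluorescence, read at 5-min intervals to 30 min, was referenced to a 6.5 mM cAMP positive control.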
Active calls of the source: *; i = inactive; ? = inconclusive; . = no result shown; [ ] = remark or other dose. An excerpt weighted towards active compounds, which were near 0.45% of everything screened. The call rests on the fitted dose curve; in most records, active means well fitted curve in the direction sought with a large enough effect; inconclusive means small, poorly fitted or top-dose-only effect, or another doubt; inactive means no such curve, though single readings can be large; an effect the other way counts as inactive or inconclusive. Potency means the concentration at half of the fitted maximal effect.

SMILES	EPAC2 antag	USP1-UAF1 inh	EPAC1 ag	EPAC1 antag	EPAC2 agonist
CCOc1c(O)ccc(/C=C2\SC(=S)NC2=O)c1[N+](=O)[O-]	56.2µM*	?	-1.4%	-21.1%	2.1%
CC(Oc1ccccc1)C(=O)Nc1ccccc1C(=O)OCc1cc(=O)n2nc(C(C)C)sc2n1 (configuration not stated)	.	-23.2%	.	.	.
NC(=O)C1CCN(CC(=O)Nc2cc(Cl)ccc2Oc2ccccc2)CC1	-15.9%	-26.9%	6.4%	-7.6%	3.3%
CC(=O)Nc1cccc2c1C(=O)N(c1cccc(C)c1)C2=O	0.0%	-14.8%	12.3%	-22.7%	8.4%
CCOC(=O)N1CCc2c(sc(NCc3ccc(N(C)C)cc3)c2C(=O)Nc2ccc(OC)cc2)C1	.	28.2µM*	.	.	.
CC(C)(C)CNC(=O)c1cccc2c1C(=O)c1ccc(-c3cc4ccccc4o3)cc1S2(=O)=O	-17.5%	16.9%	-5.6%	?	100µM*
CCN(CC)c1nc(N)c2c(N)nc3c(c2c1C#N)CC(c1ccccc1)O3 (configuration not stated)	-8.8%	-12.4%	10.0%	-1.1%	8.5%
O=C(O)c1cc(S(=O)(=O)Nc2cc(Cl)ccc2Oc2ccccc2)ccc1O	39.8µM*	-23.6%	-0.3%	?	-3.9%
COCCN1C=C2C(=O)C(C)(OC(=O)CCC(=O)OC)C(=O)C(Br)=C2C=C1c1ccc(OC)cc1 (configuration not stated)	22.5%	25.1µM*	5.7%	-17.5%	12.2%
CCOC(=O)c1c(C)sc(-c2c(-c3ccc4c(c3)OCCO4)[nH]c3c2c(=O)[nH]c(=O)n3C)c1O	.	25.1µM*	.	.	.
Cc1c(Cl)cccc1NC(=O)CSc1nc2ncccc2o1	.	-10.4%	.	.	.
Oc1c(Br)cc(Br)cc1/C=N/Nc1ccc(Cl)nn1	1.0%	-6.2%	-8.5%	-18.7%	4.1%
COc1cc(SC)ccc1C(=O)N1CCc2ccccc21	-15.0%	-23.3%	-6.9%	6.3%	-1.6%
Cc1ccc([C@H]2C(C(=O)O)=CC[C@@H](c3ccc(C(C)C)cc3)N2S(=O)(=O)c2ccc(C)cc2)cc1	?	-15.0%	-10.3%	?	9.5%
O=S1(=O)C=C(Oc2ccc3ccccc3c2)c2ccccc21	25.1µM*	-7.8%	5.1%	-1.3%	10.9%
CCOc1cc(/C=N/NC(=O)c2ccc(-c3csc(Nc4ccc(C)cc4)n3)cc2)ccc1OCC(=O)O	-22.4%	-5.7%	?	39.8µM*	18.9%
Nc1nc(-c2ccccc2)c(-c2ccccc2)n1N	-10.0%	-25.6%	10.2%	13.8%	6.1%
Cc1cccc(N2C(=O)c3cccc4c(N(C)CCO)ccc(c34)C2=O)c1	72.4%	28.2µM*	112µM*	49.2%	100µM*
COc1ccc(-c2n[nH]c3c2C(c2ccc(Cl)cc2Cl)NC3=O)cc1 (configuration not stated)	.	-6.9%	.	.	.
N#CC(C#N)=C1C=C2C=C(N3CCOCC3)CCC2CC1 (configuration not stated)	78.5%	3.98µM*	?	151.9%	56.2µM*
COc1ccc(-n2cnc3scc(-c4ccc(OC)c(OC)c4)c3c2=O)cc1	?	1.9%	1.8%	-23.5%	10.4%
Cc1cccc(N2C(=O)c3cccc4c(N)ccc(c34)C2=O)c1	276.4%	28.2µM*	89.1µM*	292.2%	100µM*
COc1ccc(C(=O)Oc2ccc(/C=N/Nc3ccc(Cl)c(C(=O)O)c3)cc2OC)cc1	20µM*	?	-2.4%	-26.5%	-16.3%
CC1=Nc2ccccc2/C1=C\c1nc(-c2ccc(C(F)(F)F)cc2)oc1O	2.8%	12.6µM*	-54.9%	31.8%	-45.7%
COc1cc(CNn2cnnc2)ccc1OCC(=O)NC(C)(C)C	2.3%	4.6%	3.1%	-5.2%	10µM*
CCC(C)Oc1nc(C)cc(C)c1S(=O)(=O)c1ccccc1C (configuration not stated)	-20.5%	-28.8%	0.9%	-3.6%	1.3%
COc1cc(/C=C2\SC(=Nc3ccccc3)N(CCc3c[nH]c4ccccc34)C2=O)ccc1OC(C)C(=O)O (configuration not stated)	?	1.1%	100µM*	?	-9.9%
Nc1nc(SCC(=O)Nc2cccc(Oc3ccccc3)c2)n[nH]1	3.4%	-7.4%	-0.4%	-23.3%	12.4%
CCOc1ccc(-c2cc3c(=O)n(CC(=O)NCc4ccc(Cl)cc4)ccn3n2)cc1	.	-15.5%	.	.	.
